Screens deposited in PubChem by several laboratories.
An excerpt weighted towards active compounds, which were near 2.7% of everything screened.
Peg3 prom inh = reduces Peg3 promoter-driven luciferase expression in HeLa; HeLa PEG-Prom luciferase reporter, luminescence, overnight; inhibition, % at 20 µM; actives 1.7% (n = 360,000); AID 588405;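 active = inhibition of at least 50% at 20 µM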
MITF TRPM1 inh = reduces MITF-dependent TRPM1 promoter luciferase signal; AID 488899; actives 0.83% (n = 330,000); inhibition, % at 12.5 µM; SK-MEL-5 TRPM1 promoter luciferase, 24 h;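 active = mean inhibition across replicates of 60% or more, whatever share of single replicates reaches that level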
HIF-2a block = inhibitors of HIF-2a | actives 0.72% (n = 360,000) | inhibition, % at 18.8 µM | 786-0 RCC cells HIF-2a reporter, luciferase luminescence, overnight | AID 624352;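 active = inhibition of the luminescence signal of 40% or more relative to plate controls, in a single-dose primary screen at 18.75 µM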
Shn3 inh set2 = reduces Shn3 3'UTR luciferase signal in osteoblasts; Clone20 osteoblast Shn3 3'UTR firefly luciferase, 24 h; inhibition, % at 12.5 µM; actives 0.52% (n = 360,000);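 active = mean inhibition of at least 75% with every replicate also reaching 75%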
CF NFkB block = cystic fibrosis NF-kB activation inhibition; actives 0.86% (n = 360,000); KKLEB NF-kB-GFP reporter, PAF-induced, GFP fluorescence overnight; inhibition, % at 5 µM;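 active = at least 50% inhibition at 5 µM, scaled per plate between neutral and stimulator controls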;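 also: PAF is a Pseudomonas aeruginosa culture filtrate used as stimulus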
KKLEB tox = counter-screen for CF NF-kB inhibitors: cytotoxicity; AID 602141; actives 0.36% (n = 360,000); KKLEB CF airway cells viability, ATPlite luminescence, overnight; active compounds read low; cells stimulated with P. aeruginosa culture filtrate; activity change (cytotoxicity), % at 5 µM;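 active = corrected activity change at or below -50% at 5 µM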
Mdm2-MdmX confirm = confirmation of inhibitors of human Mdm2/MdmX interaction, set 2; inhibition, % at 8 µM; shares compounds with HIF-2a block; SaOS-2 split-luciferase Mdm2/MdmX complementation, luminescence; actives 99% (n = 740);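 active = mean inhibition of the luminescence signal across two replicates at or above 26 percent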
HIF-2a conf = confirmation of HIF-2a inhibitors; inhibition, % at 18.8 µM; 786-0 RCC cells, HIF-2a luciferase reporter luminescence, overnight; AID 651580; actives 56% (n = 1,800); shares compounds with HIF-2a block;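 active = mean inhibition across four replicates of at least 40 percent at the single tested concentration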
HIF-1a counter = inhibits HIF-1a reporter, a counter-screen for HIF-2a inhibitors; inhibition, % at 18.8 µM; AID 651589; shares compounds with HIF-2a block; MiaPaCa-2 HIF-1a luciferase reporter, desferoxamine, overnight; actives 72% (n = 1,800);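 active = mean inhibition of the reporter signal across four replicates at the single tested dose of 50% or more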
Hits are given with their value; ! = not confirmed by another sample.

For Cc1ccc(S(=O)(=O)c2ncccc2[N+](=O)[O-])cc1 the results were Peg3 prom inh 101.8, MITF TRPM1 inh 76.6, HIF-2a block 72.4, Shn3 inh set2 95.8, CF NFkB block 102.1, KKLEB tox -64.6, Mdm2-MdmX confirm 100.5, HIF-2a conf 46.7 and HIF-1a counter inactive.
`CCOC(=O)c1c(NC(=O)/C=C/C(=O)O)sc(C)c1-c1ccc(C(C)(C)C)cc1` gave Peg3 prom inh inactive, MITF TRPM1 inh inactive, HIF-2a block inactive, Shn3 inh set2 inactive, CF NFkB block 66, KKLEB tox -86 and Mdm2-MdmX confirm 103.
For COc1ccc(C(O)c2nc(-c3cccc(CO)c3)cs2)cc1 (stereo unspecified) the results were Peg3 prom inh inactive, HIF-2a block inactive, Shn3 inh set2 inactive, CF NFkB block inactive and KKLEB tox inactive.
For Cc1nc2ccccc2n1-c1nc(-c2ccco2)cc(C(F)(F)F)n1 the results were Peg3 prom inh 72, MITF TRPM1 inh 76, HIF-2a block 46, Shn3 inh set2 inactive, CF NFkB block 94, KKLEB tox -82, HIF-2a conf inactive and HIF-1a counter 80.
For O=[N+]([O-])c1c(Nc2ccccc2O)cc(Cl)c2nonc12 the results were Peg3 prom inh 100, MITF TRPM1 inh 106, HIF-2a block 95, Shn3 inh set2 97, CF NFkB block 80, KKLEB tox inactive, Mdm2-MdmX confirm 103, HIF-2a conf 98 and HIF-1a counter 99.
CCc1ccc(NC(=O)c2nc(S(=O)(=O)Cc3ccccc3)ncc2Cl)cc1 was read as Peg3 prom inh 101, MITF TRPM1 inh 92, HIF-2a block 95, Shn3 inh set2 96, CF NFkB block 91, KKLEB tox -97, Mdm2-MdmX confirm 103, HIF-2a conf 88 and HIF-1a counter 87.
`CC(C)CC1C(=O)N(Cc2cn(CCC3OCCCO3)nn2)CCS(=O)(=O)N1Cc1ccc(-c2ccncc2)cc1` (stereo unspecified) gave Peg3 prom inh inactive, HIF-2a block inactive, Shn3 inh set2 inactive, CF NFkB block inactive and KKLEB tox inactive.
`O=S(=O)(CCSc1nc2ccccc2o1)c1nc2ccccc2s1` gave Peg3 prom inh inactive, MITF TRPM1 inh inactive, HIF-2a block 57, Shn3 inh set2 inactive, CF NFkB block 57, KKLEB tox inactive, HIF-2a conf 70 and HIF-1a counter 90.
Screening C=C1CCC[C@]2(C)C[C@H]3OC(=O)C(CN[C@@H](C)c4ccccc4)[C@H]3CC12 (stereo partly specified) returned Peg3 prom inh inactive, MITF TRPM1 inh inactive, HIF-2a block inactive, Shn3 inh set2 inactive, CF NFkB block inactive and KKLEB tox inactive.
`Oc1cc(-c2ccc(N3CCCCC3)nc2)cc2cccnc12` gave Peg3 prom inh inactive, MITF TRPM1 inh inactive, HIF-2a block inactive, Shn3 inh set2 inconclusive, CF NFkB block inactive, KKLEB tox inactive and Mdm2-MdmX confirm 98.7.
Screening CC1=C(C(=O)N(C)C)CC(CC(=O)NCc2cccs2)C(=O)N1CCC1=CCCCC1 (stereo unspecified) returned Peg3 prom inh inactive, HIF-2a block inactive, Shn3 inh set2 inactive, CF NFkB block inactive and KKLEB tox inactive.
Screening O=S1(=O)C[C@H](N2CCN(CCO)CC2)[C@@H](COCc2ccccc2)N1 returned Peg3 prom inh inactive, HIF-2a block inactive, Shn3 inh set2 inactive, CF NFkB block inactive and KKLEB tox inactive.
For CN(C)CCCNC(=O)c1ccc(-c2nc(-c3ccc(Cl)cc3)cs2)cc1 the results were Peg3 prom inh 103.1, MITF TRPM1 inh 82.7, HIF-2a block 88.5, Shn3 inh set2 inactive, CF NFkB block inactive, KKLEB tox inactive, HIF-2a conf inactive and HIF-1a counter 106.2.
For Nc1ccccc1C#CC(=O)c1ccccc1 the results were Peg3 prom inh 104, MITF TRPM1 inh 93, HIF-2a block 89, Shn3 inh set2 99, CF NFkB block 89, KKLEB tox -85, Mdm2-MdmX confirm 103, HIF-2a conf 57 and HIF-1a counter 105.
Screening Cc1c(C(=O)c2ccc(Cl)c(Cl)c2)cnc2cc3c(cc12)OCO3 returned Peg3 prom inh inactive, MITF TRPM1 inh inactive, HIF-2a block inactive, Shn3 inh set2 inactive, CF NFkB block inactive and KKLEB tox inactive.
For CCC12CC1(C(=O)OC)C(=O)N1CCc3c([nH]c4ccccc34)C12 (stereo unspecified) the results were Peg3 prom inh inactive, HIF-2a block inactive, Shn3 inh set2 inactive, CF NFkB block inactive and KKLEB tox inactive.
For COc1cccc(CNC(=O)[C@@H]2CCCN2C(=O)[C@H]2CCCCN2C(=O)c2cccc(Cl)c2)c1 the results were HIF-2a block inactive.
`O=C1CCN(CC2CCCCC2)C=C1C(=O)c1ccccc1` gave Peg3 prom inh inactive, MITF TRPM1 inh inactive, HIF-2a block inactive, Shn3 inh set2 inactive, CF NFkB block inactive and KKLEB tox inactive.
Screening Cc1ccccc1-c1csc(C(O)c2ccccc2)n1 (stereo unspecified) returned Peg3 prom inh inactive, HIF-2a block inactive, Shn3 inh set2 inactive, CF NFkB block inactive and KKLEB tox inactive.
COc1cc2nc(N3CCN(c4cc(C)ccc4C)CC3)nc(N)c2cc1OC was read as Peg3 prom inh 102, MITF TRPM1 inh inactive, HIF-2a block 39, Shn3 inh set2 94, CF NFkB block inactive, KKLEB tox inactive, Mdm2-MdmX confirm 103, HIF-2a conf inactive and HIF-1a counter 102.
`O=C1C(=O)c2ccc(-c3ccccc3)cc2-c2ccccc21` gave Peg3 prom inh 101, MITF TRPM1 inh 104, HIF-2a block 93, Shn3 inh set2 96, CF NFkB block 102, KKLEB tox -100 and Mdm2-MdmX confirm 103.
`CCOC(=O)/C(=C\c1cccnc1)C(=O)c1cc(C(C)=O)c(Nc2ccccc2)s1` gave Peg3 prom inh 119, MITF TRPM1 inh 98, HIF-2a block 96, Shn3 inh set2 98, CF NFkB block 95, KKLEB tox inactive and Mdm2-MdmX confirm 103.
O=C1NC[C@@H](CCCCN2C[C@H](Cc3ccc(O)cc3)N(CCc3ccccc3)C(=O)C2=O)N(CCC2CCCCC2)C1=O was read as HIF-2a block inactive.
For CCC(C)c1ccc(OCc2ccc(C(=O)O)o2)cc1 (stereo unspecified) the results were Peg3 prom inh inactive, MITF TRPM1 inh inactive, HIF-2a block 55, Shn3 inh set2 inactive, CF NFkB block inactive, KKLEB tox inactive, HIF-2a conf inactive and HIF-1a counter inactive.
